Experimental findings from PubChem BioAssay (NCI) are described below.

About 83,000 compounds went through this panel and 20% of them were active in at least one assay; those are over-represented in the sample as a whole.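 Cells were grown in 96-well plates and exposed to the test compound at a single concentration for 48 hours; results are reported as percent growth, with values below 10 considered active.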 Unmarked numbers belong to inactive results. Calls of active or inactive are those of the source.

This assay concerns COLO 205 colon. Description: NCI-60 one-dose screen, 48 h (100 = growth as untreated, 0 = no growth, -100 = all killed). The conditions noted are these: 10 µM unless noted.
Take `Cc1ccc(/C=C/C(=O)c2ccc(F)cc2)s1`: the growth was 108%.

For `O=C1Nc2ccc(Cl)cc2/C1=C/c1cccs1`, the growth was 117%.

On to `O=C(c1ccccc1)c1ccc(Oc2ccc([N+](=O)[O-])cc2[N+](=O)[O-])cc1`, for which the growth is 84%.

Consider `CC[C@H]1CN2CCc3cc(OC)c(OC)cc3C2C[C@@H]1CC1NCCc2cc(OC)c(OC)cc21` (stereo partly drawn), for which the growth is -66.1% (active).

In the case of `O=C(/C=C/c1cccc(O)c1)c1cccc(-n2cc(-c3ccccc3)[nH]c2=O)c1`, the growth was 83.8%.

Consider `CCOC(=O)Nc1cc(-c2ccc(C)c(NS(C)(=O)=O)c2)nn2c(C)nnc12`, for which the growth is 3.41% (active).

As for `C1CCC(C(CC2CCCCN2)C2CCCCC2)CC1` (stereo not drawn), the growth is -63.6% (active).

`C[C@H]1c2cccc(O)c2C(O)=C2C(=O)[C@]3(O)C(O)=C(C(N)=O)C(=O)[C@@H](N(C)C)[C@@H]3[C@@H](O)[C@@H]21`: the growth is 67.8%.

Turning to `COc1ccc(C(=O)COc2cccc(/C=C3\COc4ccc5ccccc5c4C3=O)c2)cc1`, the growth is 123%.

As for `CN1CCC[C@@H]1CCO[C@](C)(c1ccccc1)c1ccc(Cl)cc1`, the growth is 20%.

Take `C=CCNC(=O)/C(=C/c1cccc([N+](=O)[O-])c1)NC(=O)c1ccccc1`: the growth was 120%.

On to `CCc1ccc(-c2nc(SCC(=O)NC3CCCCC3)n[nH]2)cc1`, for which the growth is 122%.

Regarding `Cc1cc2ccccn2c1C(=O)c1ccc(C(=O)c2ccccc2)cc1`, the growth is 102%.

On to `C[N+]1(C)C2CC[C@@H]1CC(OC(=O)C(O)c1ccccc1)C2` (stereo partly drawn), for which the growth was 129%.

`CC(C)Sc1nc(-c2ccc(Br)cc2)c(C#N)c(N2CCCCC2)n1`: the growth is 135%.

As for `CCOC(=O)c1sc(NC(=O)COc2cccc(/C=C3\CCc4cc(OC)ccc4C3=O)c2)nc1C`, the growth was 135%.

Consider `Nc1ccc(Oc2c(F)c(F)c(Oc3ccc(N)cc3)c(F)c2F)cc1`, for which the growth was 108%.

With `CC12CCC3C(=CCc4cc(O)ccc43)C1CCC2=O` (stereo not drawn), the growth is 111%.

With `COc1cccc(C2=NN(C(C)=O)C(c3cc(OC)c(OC)c(OC)c3)C2)c1` (stereo not drawn), the growth was 22.2%.

Take `Cc1ccc(S(=O)(=O)NCCN2c3nc4ccccc4cc3Sc3cc4ccccc4nc32)cc1`: the growth is 113%.

`COc1cc(-c2nc3nc4sc(C)c(C)c4c(=O)n3[nH]2)cc(OC)c1OC`: the growth is 94.2%.

Take `O=C(CNc1ccc2c(c1)C(=O)c1ccccc1C2=O)Nc1ccc2c(c1)C(=O)c1ccccc1C2=O`: the growth was -89% (active).

Take `CC(C)=CCNc1ncnc2c1ncn2C1OC(COP(=O)(O)O)C(O)C1O` (stereo not drawn): the growth was 63%.

As for `CCCCc1ccc(C(N)=O)nc1`, the growth is 118%.

Consider `Oc1ccccc1/C=N/N1CCCCCC1`, for which the growth was 122%.

On to `CCOc1nc(-c2ccco2)n2nc(-c3ccco3)cc2n1`, for which the growth was 131%.

`Cc1onc(-c2ccccc2Cl)c1C(=O)N[C@@H]1C(=O)N2[C@@H]1SC(C)(C)[C@@H]2C(=O)O`: the growth is 109%.

Consider `O=C(Nc1ccccc1)P(=O)(O)c1ccccc1`, for which the growth was 114%.

For the compound `CC(C)CC1NC(=O)C(CCCN)NC(=O)C(C(C)C)NC(=O)C2CCCN2C(=O)C(Cc2ccccc2)NC(=O)C(CC(C)C)NC(=O)C(CCCN)NC(=O)C(C(C)C)NC(=O)C2CCCN2C(=O)C(Cc2ccccc2)NC1=O` (stereo not drawn), the growth was -90.2% (active).

As for `Cc1nn(-c2nc3ccccc3s2)c(C)c1Oc1ccccc1O`, the growth was 92.3%.

On to `O=C(/C=C/c1ccc([N+](=O)[O-])cc1)c1ccc2c3c(cccc13)CC2`, for which the growth is 49%.

On to `O=C(N/N=C/c1cccc([N+](=O)[O-])c1)c1ccc(Br)o1`, for which the growth is 97.9%.

For `CCN(Cc1cccc(S(=O)(=O)[O-])c1)c1ccc(C(=C2C=CC(=[N+](CC)Cc3cccc(S(=O)(=O)O)c3)C=C2)c2ccccc2S(=O)(=O)O)cc1`, the growth is 107%.

Take `c1ccc2nc(N/N=C3\CCCCC3C3CCCCC3)ccc2c1` (stereo not drawn): the growth is 41%.

For `COc1ccc2nc(N/N=C(\C)c3ccccn3)cc(C)c2c1`, the growth was -78.2% (active).

For the compound `O=C(c1ccc(Cl)cc1)c1ccc(Cl)cc1`, the growth is 117%.

As for `C[C@]12CC[C@H](O)CC1=CC[C@@H]1[C@@H]2CC[C@]2(C)C(c3cccnc3)=CC[C@@H]12`, the growth was 95.1%.

Consider `Cc1cc(C)c(C(=O)c2cccs2)c(C)c1`, for which the growth was 103%.
